# Tb PFK inh: blocks T. brucei phosphofructokinase | T. brucei PFK, ADP-Glo luminescence | Potency, µM (highest dose often 57.5 µM), for the others: at the top dose activity, negative = inhibition, hits mostly inhibitors | 330,000 compounds, 0.17% hits;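 also: potency is read from the fitted curve at half-maximal effect; 0% = uninhibited 1x PFK enzyme wells and -100% = no-enzyme wells; nearly all actives have a fitted effect of over 60% in size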
#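 ADP-Glo luminescence quantified ADP after 45 min at room temperature, with 1.25 nM T. brucei PFK, 0.1 mM ATP and 0.5 mM fructose-6-phosphate in pH 8.0 TEA buffer. qHTS titrations up to 57 µM; curves classified by quality.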
# PI4K2A inh: blocks human PI4K2A kinase activity; Q9BTU6; purified PI4K2A, ADP-Glo luminescence, 1 h; stronger effect = lower value; activity change, negative = inhibition, % at 76.9 µM; 420,000 compounds, 0.13% hits; AID 1346378; in the data active = activity change below about -50%; inconclusive = mostly about -30% to -49%;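 also: -100% = wells without enzyme as full effect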
#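 PI4K2A activity was measured by ADP-Glo luminescence: enzyme (4 ug/mL stock) and phosphatidylinositol (1.2 mM stock) in Tris pH 7.5/MgCl2/EGTA/Triton X-100 buffer were reacted with ATP (300 microM stock) for one hour at ambient temperature.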
# APE1 inh: inhibitors of human APE1 endonuclease; recombinant APE1, TAMRA/BHQ-2 abasic DNA cleavage fluorescence; 350,000 compounds, 0.35% hits; P27695; Potency, µM (top dose mostly 65.8 µM), for inactives: top-dose activity change, negative = inhibition, actives largely listed as inhibitors;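 also: potency is read from the fitted curve at half-maximal effect; plate controls were vehicle for no effect and reference inhibitor for full effect; nearly all actives have a fitted effect of over 55% in size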
# Target sequence (P27695 whole entry, looked up): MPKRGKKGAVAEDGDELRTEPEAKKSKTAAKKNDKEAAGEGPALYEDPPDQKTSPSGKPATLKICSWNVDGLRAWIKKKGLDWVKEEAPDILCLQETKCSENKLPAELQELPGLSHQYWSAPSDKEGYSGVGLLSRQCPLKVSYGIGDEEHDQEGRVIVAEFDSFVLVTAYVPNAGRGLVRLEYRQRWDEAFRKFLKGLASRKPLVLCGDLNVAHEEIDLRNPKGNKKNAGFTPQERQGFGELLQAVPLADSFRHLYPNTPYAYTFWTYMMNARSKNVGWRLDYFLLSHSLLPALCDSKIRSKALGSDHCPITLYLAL
#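 APE1 at 0.75 nM final was preincubated with compound 15 min at room temperature, then 50 nM double-stranded THF abasic-site substrate (5'-TAMRA/3'-BHQ-2) was added. Fluorescence (ex 525/em 598 nm) was read kinetically; third-minus-first read gave activity.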
# PGK inhibitor: T. brucei PGK inhibition; P07378; PGK/GAPDH coupled, Kinase-Glo luminescence, 60 min; Potency, µM (top dose mostly 57.5 µM), without a hit: at the top dose activity change, negative = inhibition, actives largely listed as inhibitors; 380,000 compounds, 0.043% hits; also: potency is read from the fitted curve at half-maximal effect; nearly all actives have a fitted effect of over 60% in size
# Target sequence (P07378 whole entry, looked up): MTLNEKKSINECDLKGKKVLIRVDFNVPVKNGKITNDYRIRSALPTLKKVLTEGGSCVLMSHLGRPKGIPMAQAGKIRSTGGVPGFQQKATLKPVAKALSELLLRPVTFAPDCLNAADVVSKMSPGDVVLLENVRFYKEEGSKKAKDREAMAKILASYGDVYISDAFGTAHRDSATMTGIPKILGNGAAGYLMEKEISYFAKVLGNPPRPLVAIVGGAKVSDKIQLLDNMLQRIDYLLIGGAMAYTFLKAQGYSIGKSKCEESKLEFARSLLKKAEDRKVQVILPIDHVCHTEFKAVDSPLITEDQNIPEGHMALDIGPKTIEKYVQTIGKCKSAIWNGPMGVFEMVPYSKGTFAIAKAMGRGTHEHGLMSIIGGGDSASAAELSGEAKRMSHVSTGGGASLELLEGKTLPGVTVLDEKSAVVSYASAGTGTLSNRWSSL
#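 Luminescent ATP detection (Kinase-Glo Plus) follows a 60-minute room-temperature incubation, with wells lacking PGK as controls. Buffer: 100 mM TEA (pH 7.6), 5 mM MgCl2, 0.01% Tween-20. Coupling enzyme GAPDH (100 nM final) supplies unstable 1,3-BPG in-well.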
# TDP1 block: TDP1 (human) enzyme inhibition. Q9NUW8. recombinant TDP1, AlphaScreen DNA substrate cleavage. Potency, µM (series often up to 130 µM), without a hit: at the highest dose activity change, negative = inhibition, actives largely listed as inhibitors. 350,000 compounds, 0.28% hits. AID 485290; also: potency is read from the fitted curve at half-maximal effect; nearly all actives have a fitted effect of over 40% in size
#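 E. coli-derived human Tdp1, 1 nM final. Cpd preinc 15 min RT; substrate 15 nM final, 5 min RT; AS bead mix 10 ug/ml final, 10 min RT. Signal loss = tyrosine-FITC cleavage. No-enzyme wells = max signal.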
# FEN1 inhibitor: blocks human flap endonuclease 1; Recombinant FEN1 flap cleavage, fluorescence, 15 min; Potency, µM (series often up to 114 µM), for the others: at the highest dose activity change, negative = inhibition, usual class: inhibitors; 390,000 compounds, 0.35% hits; also: potency is read from the fitted curve at half-maximal effect; nearly all actives have a fitted effect of over 65% in size
#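 In this screen, 50 nM flap DNA substrate was added to 10 nM FEN1 pretreated with compound for 15 min at room temperature; cleavage was followed with reads at 0 and 15 min, and Hill fitting gave concentration–response parameters.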
# Starred values were filed as active, the others as inactive; i = inactive; ? = inconclusive; · = not tested or not shown; ! = a repeat was not active; [ ] = remark or other dose. Shown are actives, neighbours in structure and some others; about 0.8% of the full set was active somewhere. Unless noted, calls follow the shape of the dose curve; as a rule, active = well fitted curve in the direction sought with a large enough effect; inconclusive = small, poorly fitted or top-dose-only effect, or another doubt; inactive = no such curve, though single readings can be large; an effect the other way counts as inactive or inconclusive. Unless noted, % is scaled to controls: 0 for no effect and ±100 for the full control effect.
SMILES,Tb PFK inh,PI4K2A inh,APE1 inh,PGK inhibitor,TDP1 block,FEN1 inhibitor
CCc1ccc(S(=O)(=O)Nc2cccc(-c3ccc(N4CCC(C)CC4)nn3)c2)s1,·,-1,·,-5%,5%,-17%
COc1ccc(CCNCC(=O)Nc2ccc(C)c(S(=O)(=O)N(C)C)c2)cc1OC,-7%,1,3%,-2%,79µM*,17%
COc1ccc(-c2nn(C)c3sc(C(=O)NCc4ccco4)cc23)cc1OC,1%,-13,5%,6%,7%,16%
COc1ccc(C(=O)CCc2ccccc2)c(O)c1,·,-1,·,-7%,·,-11%
O=C(O)c1cccc(C(=O)Cc2ccccc2)c1,-5%,-71*,16%,-20%,-2%,-11%
CC(=O)c1ccc(O)c(C(N)=O)c1,·,1,·,·,·,·
O=C(Nc1ccccc1)Nc1ccc(C(=O)N2CCCC2)cc1,-22%,-62*,4%,?,3%,13%
N#CN1CCC(NC(=O)c2cccc(F)c2)CC1,·,·,·,·,-1%,·
O=C(/C=C/c1ccccc1)NCCc1ccccc1,14%,-1,7.9µM*,?,·,-7%
Nc1ccc(Oc2ncccn2)cc1,-4%,-54*,-18%,·,·,5%
Cc1ccc(CNc2ncnc3ccc(-c4ccc5c(c4)OCO5)cc23)s1,·,·,·,·,2%,·
CCCOc1cc(N)ccc1C(=O)OCCN(CC)CC,0%,0,8%,-2%,2%[56.1 µM],-3%
CCCCN(CCN(CCCC)C(=O)N1CCOCC1)C(=O)N1CCOCC1,·,-3,·,·,·,·
Nc1c(/C=C2/C=CC(=O)C(O)=C2)c(=O)nc2sc(CC(=O)N3CCCC3)nn12,?,0,11µM*,?,?,?
CCn1c(=S)sc2c(=O)n(CC(=O)Nc3ccccc3)c(C)nc21,-1%,1,21%,-11%,5%,19%
O=C(COC(=O)c1ccc([N+](=O)[O-])s1)Nc1ccc(Cl)cn1,9%,-6,13%,3%,0%,-2%
O=C(O)c1cccc2[nH]c(C(F)(F)F)nc12,-5%,2,1%,9%,-4%,-6%
CCOC(=O)c1ccccc1NC(=O)COC(=O)CC1CCCCC1,1%,6,5%,-6%,50µM*,11%
Oc1cc(O)c2c(c1)O[C@H](c1ccc(O)c(O)c1)[C@@H](O)C2,-11%,-1,11µM*!,-7%,-6%,15%
CCCCN=C1NN=C(c2ccc3c(c2)OCCO3)CS1,-22%,-1,-10%,-2%,6%,-18%
C[C@@H]1Cc2cc(O)cc(O)c2C(=O)O1,·,-1,·,·,·,·
O=C(/C=C\c1ccc(O)c(O)c1)O[C@@H]1C[C@](O)(C(=O)O)C[C@@H](O)[C@@H]1O,·,·,-2%[21 µM],·,12%[21 µM],·
O=C(CCN1CCN(c2ccccc2)CC1)N/N=C/c1ccc(O)c(O)c1O,-28%,-19,2%,-22%,0%,28µM*
O=C(O)c1cccc(-c2ccc(/C=N/n3cnc4sc5c(c4c3=O)CCCC5)o2)c1,-1%,·,?,·,18µM*,·
C=CCn1c(SCC(=O)NC(=O)NCc2ccco2)nc2sc(CC)cc2c1=O,?,-13,32µM*,-15%,?,-10%
SMILES,Tb PFK inh,PI4K2A inh,APE1 inh,PGK inhibitor,TDP1 block,FEN1 inhibitor
O=C(Nc1ccc2c(c1)OCCO2)c1cnn2c1NC(=C1CC1)C=C2C(F)F,·,·,22%,·,·,·
COc1ccccc1C(=O)Nc1nc2ccccc2s1,-26%,-71*,-9%,?,·,-11%
CCNc1nc(NCC)n2c(SCC(=O)Nc3ccccc3C(F)(F)F)nnc2n1,?,-3,21µM*,-23%,·,4%
CCOC(=O)c1cnc2c(ccc3ccccc32)c1Nc1ccccc1OCC,·,1,·,8%,0%[12.3 µM],2%
CCOc1ccc(C(=O)Nc2ccc3nc(Nc4cccc(C(F)(F)F)c4)cc(C)c3c2)cc1OCC,·,-1,·,-6%,10%,-3%
CCC(=O)N1CCN(c2cc3c(cc2F)c(=O)c(C(=O)O)cn3CC)CC1,·,-4,·,i,·,-1%
CCn1c(SC(C)C(=O)O)nc2sc3c(c2c1=O)CCC3 (configuration not stated),?,-12,?,-16%,11µM*,-19%
C/C(N)=C(/C#N)C(=O)CSc1nnc(NC(C)C)s1,-27%,-5,?,-16%[11.5 µM],·,35µM*
CCCCC[n+]1ccn(C2=C([O-])c3ccccc3C(=O)/C2=N\S(=O)(=O)c2ccccc2)c1,-4%,-8,16%,-8%,4%,-11%
CCc1ccccc1NC(=O)CNC(=O)c1ccc(OCc2cn3ccccc3n2)cc1,-19%,-8,-14%,-8%,28µM*,-6%
COc1ccc(C2=Nn3c(nnc3-c3ccccc3O)SC2)cc1OC,·,·,-2%,·,4%,·
O=C(O)c1ccc(-c2noc(-c3ccccc3F)n2)cc1,·,-68*,-2%,-21%,7%,10%
O=[N+]([O-])c1ccc(N=Nc2ccc(O)cc2O)cc1,-4%,-6,1%,-9%,9%,-3%
O=C1CCN(CCc2ccccc2)CCN1[C@H](CSc1ccccc1)c1ccccc1,1%,-63*,-13%,-8%,·,-19%
COc1ccccc1CNC(=O)c1oc2ccc3c(c2c1C)C(=O)CC(C)(C)O3,·,0,·,·,-1%,-19%
N#Cc1ccccc1COC(=O)c1ccc2c(c1)OCCO2,-3%,-1,-1%,2%,89µM*,-9%
CC(C)(C)SCCNC(=O)c1ccccc1,1%,1,4%,5%,4%,-10%
C/C=C\C1=C(CO)C(=O)[C@@H]2OC2C1=O (some centres not stated),·,·,1.6µM*,·,?,·
CCOC(CNc1ncnc2sc(-c3ccccc3)cc12)OCC,-1%,0,-22%,-1%,·,?
Cc1cccc(/C=C(\C(=O)O)c2ccc(S(=O)(=O)N3CCCC3)s2)c1,-25%,0,12µM*,-8%,11µM*,1%
O=C1CC(c2ccco2)CC(O)=C1C=NCC1CCNCC1 (configuration not stated),-2%,-6,32µM*,i,?,1%
C[C@H]1C(c2cccc(Cl)c2)=NN(c2ccccc2)[C@@H]1CO,·,·,18%,·,40µM*,·
COc1ccc(NC(=S)Nc2ccc(N)c([N+](=O)[O-])c2)cc1,-4%,-53*,11%,-4%,9%,2%
O=c1cc(O)n(C2CCCCCC2)c(=O)[nH]1,-3%,-51*,-3%,i,·,5%
O=C(O)c1ccc2c(ccc3nn(-c4ccc(/C=C/c5ccc(-n6nc7ccc8cc(C(=O)O)ccc8c7n6)cc5[S+](=O)([O-])[O-])c([S+](=O)([O-])[O-])c4)nc32)c1,·,·,·,·,2.5µM*,3.2µM*

# Source: PubChem BioAssay
